GLS inhibitor – blocks human kidney-isoform glutaminase activity; O94925; Potency, µM (series often up to 45.5 µM), hits mostly inhibitors; GLS enzymatic activity, qHTS titration; actives 0.21% (n = 410,000)
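Glutamate formation by hKGA was monitored fluorometrically using coupled glutamate oxidase, HRP and Amplex Red. Substrate was added as 1 mM L-glutamine solution; incubation was 30 min at RT after an initial read.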
PI4K2A block – blocks human PI4K2A kinase activity; purified PI4K2A, ADP-Glo luminescence, 1 h; stronger effect = lower value; activity change, negative = inhibition, % at 76.9 µM; actives 0.13% (n = 420,000); AID 1346378; in the data active = activity change below about -50%; inconclusive = mostly about -30% to -49%
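Compounds are screened against recombinant PI4K2A using PI as substrate and ATP, the latter dispensed at 300 microM. Reactions run one hour at ambient temperature before ADP-Glo detection; full inhibition defined by wells lacking enzyme.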
PLK1 PBD inh – PLK1 (human) polo-box domain binding inhibition. Plk1 PBD binding of FITC phosphopeptide, fluorescence polarization. Potency, µM, hits mostly inhibitors. actives 2.8% (n = 360,000). AID 720504; note: series mostly up to about 57 µM; nearly all actives have a fitted effect of over 65% in size
KAT2A inh – inhibitors of human GCN5L2 histone acetyltransferase. AID 504327. Q92830. GCN5L2 HAT assay, ThioGlo1 CoA-SH fluorescence. actives 0.21% (n = 390,000). Potency, µM (doses to about 58.9 µM), hits mostly inhibitors
Target sequence (Q92830 whole entry, looked up): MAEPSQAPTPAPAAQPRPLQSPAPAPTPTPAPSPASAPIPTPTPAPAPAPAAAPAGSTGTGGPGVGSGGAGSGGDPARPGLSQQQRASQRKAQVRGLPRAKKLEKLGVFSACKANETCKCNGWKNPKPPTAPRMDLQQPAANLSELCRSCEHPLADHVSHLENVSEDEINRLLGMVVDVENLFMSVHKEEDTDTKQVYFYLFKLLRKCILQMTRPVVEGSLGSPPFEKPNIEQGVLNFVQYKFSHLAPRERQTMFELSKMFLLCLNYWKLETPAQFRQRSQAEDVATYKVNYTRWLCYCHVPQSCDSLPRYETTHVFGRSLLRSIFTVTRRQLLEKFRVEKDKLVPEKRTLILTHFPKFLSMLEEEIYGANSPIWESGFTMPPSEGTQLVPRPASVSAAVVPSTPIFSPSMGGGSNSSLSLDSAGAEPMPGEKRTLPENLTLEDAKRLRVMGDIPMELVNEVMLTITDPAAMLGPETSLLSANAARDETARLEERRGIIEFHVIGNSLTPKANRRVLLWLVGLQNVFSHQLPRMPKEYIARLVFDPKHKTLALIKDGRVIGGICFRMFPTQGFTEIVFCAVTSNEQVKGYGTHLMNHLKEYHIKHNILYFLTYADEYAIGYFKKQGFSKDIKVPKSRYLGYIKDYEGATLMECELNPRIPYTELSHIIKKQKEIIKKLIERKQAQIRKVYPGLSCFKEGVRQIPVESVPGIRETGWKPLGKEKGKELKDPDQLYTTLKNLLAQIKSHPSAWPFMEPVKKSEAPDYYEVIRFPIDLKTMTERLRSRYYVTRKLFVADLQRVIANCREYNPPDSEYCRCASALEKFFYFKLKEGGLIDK
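qHTS, 1536-well. 20nM enzyme, pH 7.5 HEPES/EDTA/Tween-20 buffer; 15 min compound preinc., RT. Start: 75uM H3(1-25), 70uM AcCoA, 50uM ThioGlo1. Read Ex340/Em540 at t=0 (autofluorescence flag) and t=20 min.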
VDR inh – vitamin D3 receptor (human) inhibition; VDR-SRC2-3 peptide fluorescence polarization, 2 h; Potency, µM, most hits filed as inhibitors; actives 0.93% (n = 400,000); AID 504847
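The screen uses fluorescence polarization to detect compounds that interfere with recruitment of the SRC2-3 coactivator peptide to VDR; plates are read after 2 h at room temperature.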
Numbers stand for hits; n = inactive; u = inconclusive; x = not tested or not shown; ! = not confirmed by another sample. Sampled rows, rich in hits. Any-hit rate of the full collection: about 3.1%. Unless noted, calls come from the whole dose curve; as a rule, active = well fitted curve in the direction sought with a large enough effect; inconclusive = small, poorly fitted or top-dose-only effect, or another doubt; inactive = no such curve, though single readings can be large; an effect the other way counts as inactive or inconclusive.

SMILES | GLS inhibitor | PI4K2A block | PLK1 PBD inh | KAT2A inh | VDR inh
CC(=O)N1CCN(C2=NC(=O)/C(=C/c3ccc(OS(=O)(=O)c4ccccc4)cc3)S2)CC1 | n | n | n | n | 50.1µM
CCOC(=O)c1sc(=S)n(-c2ccc(C)cc2)c1N | n | n | 11µM | n | u
COC(=O)n1c(SC)nc2ccccc21 | n | n | 27µM | n | n
CN(C)S(=O)(=O)c1ccc(C(=O)NCc2ccccc2)cc1 | n | n | n | n | n
CO[C@@]1(NC(=O)CSC(F)F)C(=O)N2C(C(=O)O)=C(CSc3nnnn3CCO)CO[C@@H]21 | n | x | x | x | x
O=C(NCc1cccc(Cl)c1)c1ccc2nc[nH]c2c1 | n | n | n | n | n
CCOC(=O)Cc1nc(N2CCN(C(=O)C3CCCO3)CC2)c2c(C)c(C(=O)OCC)sc2n1 (centres undefined) | x | n | x | x | x
N#Cc1c(Cl)nsc1NN | n | n | 29.9µM | n | n
Oc1ccc2c(c1)oc1cc(O)ccc12 | n | n | n | n | n
Cc1cc(Cl)c2oc(C(=O)N3CCN(c4cccc(C)n4)CC3)c(C)c2c1 | n | n | n | n | u
Cc1[nH]c2ccccc2c1C(=O)CSc1ccc(Cl)cc1 | u | n | 12µM | n | u
CCc1cc2c(=O)c(-c3nc4ccccc4n3C)coc2c(CN2CCCCC2C)c1O (centres undefined) | n | n | n | u | n
O=C1C=CC(=Nc2ccc(F)cc2)O1 | n | n | u | x | 79.4µM
O=C(CC1CCCC1)Nc1cc(S(=O)(=O)N2CCOCC2)ccc1O | n | n | 6µM | n | u
O=C(NCC(c1ccc2c(c1)OCO2)N1CCOCC1)c1c(F)cccc1F (centres undefined) | n | n | x | n | n
Cc1ccc(NC(=S)NNC(=O)Nc2ccccc2)cc1 | u | n | n | n | n
COc1ccc(C(=O)Nc2ccnn2C2CCN(Cc3cnn(C)c3)CC2)cc1 | n | n | 26.7µM | n | n
CCOC(=O)c1c(NC(=O)c2ccccc2Cl)sc2c1CCc1ccccc1-2 | 10µM | n | 6.7µM | n | u
O=C(Nc1ccc(Cl)cc1)Nc1cnccn1 | n | n | 30µM | n | n
O=C(CNC(=O)c1ccccc1F)NCCOc1ccccc1Cl | n | n | 26.7µM | n | n
Cc1ccc(C(=O)C(C(=O)/C=C/c2ccccc2)=C2SCCCS2)cc1 | u | n | 3.4µM | n | n
O=C1NC(=S)/C(=C\c2ccc(-c3ccccc3Cl)o2)S1 | n | n | 13µM | n | n
CSCC[C@H](NC(=O)c1ccc(Br)o1)c1nnc2ccccn12 | n | n | 11µM | n | u
N#CCCN(C(=O)CSc1nc2nc(-c3cccs3)cc(C(F)(F)F)c2c(=O)[nH]1)c1ccccc1 | u | n | n | n | n
Cc1c(C(=O)NC(C)CCc2ccccc2)cccc1[N+](=O)[O-] (centres undefined) | n | n | 12µM | n | n
SMILES | GLS inhibitor | PI4K2A block | PLK1 PBD inh | KAT2A inh | VDR inh
Fc1ccccc1Nc1n[nH]c(=S)s1 | n | n | 30µM | 18µM | n
NC1=NC(=O)C2(COC(c3cccnc3)OC2)S1 (centres undefined) | n | n | 34µM | n | u
COc1ccc(NC(=O)c2cc3c(-c4ccc(OC)c(OC)c4)nn(C)c3s2)cc1OC | n | n | n | n | n
COc1ccc(C(=O)N/C(N)=N/c2nc3ccccc3o2)cc1 | n | n | n | n | n
COC(=O)c1nn(-c2ccc(OC)cc2)c(=O)c2c(N)sc(C)c12 | n | n | 23.8µM | n | u
CNC(=O)c1nc(C)n(-c2ccc(Cl)cc2Cl)n1 | u | n | 3.77µM | n | u
COc1ccc(OC)c2c1C(=O)c1ccccc1C2=O | n | n | 11µM | n | n
O=C(/C=C/Sc1ccccc1)c1ccc(Cl)cc1 | n | n | n | n | 56.2µM
COCCNC(=O)C(C)N1c2cccc3cccc(c23)S1(=O)=O (centres undefined) | n | n | u | n | n
O=[N+]([O-])c1cc2ccccc2c(O)c1O | u | u | 5.3µM | x | x
CC(C)(C)c1ccc(-c2cn(C[C@H](Cc3ccccc3)n3c(=O)c4ccccc4n3Cc3ccco3)nn2)cc1 | x | n | x | x | x
Cc1cccc(NC(=O)c2cnc3sc(N4CCCC4)nn3c2=O)c1C | n | n | x | n | n
COc1ccc(N2CCN(C(CNC(=O)c3c(F)cccc3F)c3ccc4c(c3)OCO4)CC2)cc1 (centres undefined) | n | n | x | n | n
CSc1ccc(CN2CCC(n3nccc3NC(=O)c3ccccc3C)CC2)cc1 | n | n | 29.9µM | n | n
CN(C)N1C(N)=C(C#N)C(c2ccsc2)C2=C1CCCC2=O (centres undefined) | n | n | n | n | u
CC(Oc1ccc2ccc(=O)oc2c1)C(=O)NCC1CCC(C(=O)O)CC1 (centres undefined) | n | n | n | n | n
COc1cc(C/C=C\c2ccccc2)c(OC)cc1O | x | x | x | x | 45µM
O=C(CSc1nc(-c2ccc(F)cc2)nc2c1Cc1ccccc1O2)Nc1cccc(C(=O)O)c1 | n | n | 11µM | 13µM | n
O=C(CCc1ccccc1)N[C@H]1[C@H](OC(=O)c2cnccn2)CCC[C@]12C(=O)N(Cc1ccccc1)c1ccccc12 | x | n | x | x | x
COc1ccc(-n2c(SCC(=O)c3ccc4ccccc4c3)nnc2-c2ccccc2)cc1 | x | n | x | x | x
C=CCC(C)(O)C#Cc1ccccc1 (centres undefined) | x | x | x | x | n
N#CC1=C(N)Oc2cc(O)ccc2C1c1ccc(Br)s1 (centres undefined) | n | n | 30µM | n | n
O=C(O)CCN1C(=O)C2C3CC(C2C1=O)C1C(c2ccccc2)c2sc(=O)n(-c4ccccc4)c2SC31 (centres undefined) | n | n | 42.3µM | n | u
COc1cc(/C=C(\C#N)C(=O)Nc2ccc(C(=O)O)cc2)ccc1OC(=O)c1cccc(F)c1 | n | n | 24µM | u | u
CCCC(=O)Oc1c(Sc2ccc(Cl)cc2)c(C)nn1-c1ccccc1 | n | n | x | n | 50µM
SMILES | GLS inhibitor | PI4K2A block | PLK1 PBD inh | KAT2A inh | VDR inh
O=C1CC(c2ccc(Cl)cc2)CC(=O)N1 | x | n | x | x | x
CC(=Cc1ccccc1)C(=O)c1ccccc1 | n | n | n | x | x
CC1CCN(c2ccc(-c3cccs3)nn2)CC1 | n | -57.0 | n | n | n
CCOC(=O)c1c(C)[nH]c(C)c1C(=O)COC(=O)CNC(=O)c1ccc(OCC)cc1 | n | n | 29.9µM | n | n
CCCCN(C)c1c2c(nc3ncnn13)CCCC2 | x | n | x | x | x
CCCCC/C=C\C/C=C\C/C=C\C=C\C(O)CCCC(=O)O (centres undefined) | x | x | x | x | n
CCSc1nnc(NC(=O)C(C(F)(F)F)C(F)(F)F)s1 | n | n | 13µM | n | n
N[C@@H](CCC(=O)N[C@@H](CSN=O)C(=O)NCC(=O)O)C(=O)O | n | n | u | n | n
O=C(Nc1noc2ccccc12)c1ccc(F)cc1 | n | -55.7 | x | n | n
COc1ccc(C(C(=O)N(C)C2CCCC2)N(Cc2ccc(F)cc2)C(=O)c2cc(C)[nH]n2)cc1OC (centres undefined) | x | n | x | x | x
